PubChem BioAssay
“And” between values parts separate entries of the source, which are not always exact repeats. Equal values may be shown once. The source made the active and inactive calls. Cut-off read from the data, not from the text of the source, unless noted: active = parasite load remaining mostly below about 12% (no sharp cut-off); inactive = mostly above about 10%.

Legend:
[1] = yeast 75Q aggregation reduction – 75Q-TubU reporter (AID 1593); conditions: Yeast 75Q polyglutamine aggregation reporter
[2] = blockers of cytochrome c efflux from mitochondria – biochemical, purified mitochondria (AID 1603); conditions: stronger effect = lower value;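 note: mouse liver mitochondria challenged with calcium chloride; signal normalized to the plate average as 100%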
[3] = polyglutamine aggregate formation blockers (AID 1604); conditions: polyglutamine-induced protein aggregation inhibition assay; stronger effect = higher value; tested at 2.5 µM
[4] = P. berghei load reduction in hepatocytes – cell-based, HepG2, luciferase luminescence, HepG2 viability, primary screen (AID 624349);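 note: 100% = mean of DMSO negative control wells on the same plate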; conditions: P. berghei liver stage in HepG2, luciferase luminescence, concentration not given here; parasite load remaining: stronger effect = lower value; viability: measured here: HepG2 viability without parasites
[5] = Wnt pathway potentiators raising nuclear beta-catenin – imaging, WNT3A-conditioned medium, mouse C2C12, NPC library, primary screen (AID 1117326; in the data active = nuclear beta-catenin stimulation mostly above about 4.2%, no sharp cut-off; inactive = mostly below about 10%); conditions: stronger effect = higher value
[6] = stimulators of insulin release from INS-1E, primary screen, cell-based, 5 mM glucose, NPC library (AID 1117329;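 active = compound raises insulin release from rat beta cells at 5 mM glucose, no numeric limit stated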); conditions: rat INS-1E insulin secretion, at 10 µM, stronger effect = higher value
[7] = growth inhibition of GSK3B-pretreated HCT116 cells – cell-based, CellTiter-Glo, 0.2 to 20 µM (AID 1117336;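 active = compounds lowering colon cancer cell viability after pretreatment blocking the GSK3B kinase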); conditions: HCT116 viability after GSK3B inhibitor, at 20 µM, stronger effect = higher value
[8] = inhibition of endothelial tube formation, primary screen, imaging, VEGF stimulated, CD31 staining, tube area, NPC library (AID 1117340;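 active = compound that reduces growth-factor-driven endothelial tube area in a mixed cell culture, no cutoff stated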); conditions: VEGF-stimulated ADSC/ECFC co-culture, at 10 µM, stronger effect = higher value
[9] = GLP1 release stimulators, primary, NCI-H716, NPC library (AID 1117341;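 active = compound raises GLP1 secretion from the human gut endocrine cells, with no numeric limit stated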); conditions: NCI-H716 cells, at 10 µM, stronger effect = higher value
[10] = HCT116 colon cancer cell growth inhibition, primary screen, CellTiter-Glo luminescence, NPC library (AID 1117342;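 active = compounds that lower survival of HCT116 colon cancer cells in the luminescence readout, no numeric limit stated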); conditions: at 20 µM (top of the series)
[11] = reduced SW480 viability measured with CellTiter-Glo, NPC library, primary (AID 1117343;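 active = compounds that lower viability of the colon cancer cells in the luminescence readout, with no numeric limit stated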); conditions: CellTiter-Glo luminescence; at 20 µM (top of the series)
[12] = NPC library primary testing for decreased DLD-1 cell viability via CellTiter-Glo (AID 1117346;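 active = compounds that lower survival of DLD-1 colon cancer cells in the luminescence readout, no cutoff given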); conditions: DLD-1 viability, CellTiter-Glo luminescence; at 20 µM (top of the series)
[13] = EMT-state selective cytotoxicity in co-culture – imaging, PC-3E GFP, TEM4-18 mCherry, primary screen (AID 1345086;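 active = compounds killing one labelled cell type while sparing the other, by normalised counts and ratio limits, not self-fluorescent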;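 for all read-outs here: cells exposed to compound for 72 h before imaging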;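 for red/green cell ratio (normalised): normalised mesenchymal count divided by normalised epithelial count so high means epithelial killing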); conditions: PC-3E GFP / TEM4-18 mCherry co-culture, imaging cell counts, at 1 µM; for red/green cell ratio (normalised): actives lie on both sides
[14] = test system: Aerobactin synthetase IucA (Klebsiella pneumoniae hvKP1); test: IucA enzyme inhibition, primary screen, biochemical, Spectrum library (AID 1346200; call rule not given here;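 note: 100% = wells without compound and 0% = wells lacking enzyme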); conditions: malachite green pyrophosphate, A620, at 8 µM, stronger effect = lower value
[15] = target: NAD(+) hydrolase SARM1 (Homo sapiens) (UniProt Q6SZW1); test: blocking NAD cleavage by SARM1 SAM-TIR – cell lysate, NAD-Glo luminescence (AID 1508614;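 active = compound whose remaining NAD level is above about 45 nM, limit read from the data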;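 note: higher remaining NAD means stronger inhibition of SARM1 NADase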); conditions: SAM-TIR HEK293T lysate NADase, at 1 µM, stronger effect = higher value
[16] = target: Mitogen-activated protein kinase 7 (Homo sapiens) (UniProt Q13164); test: Gal4-ERK5 driven luciferase induction – cell-based, HTS, primary screen (AID 1508626;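 active = luciferase signal above three times the same-plate solvent-only control wells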;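 note: luciferase driven by Gal4-ERK5 fusion binding five Gal4 sites before minimal TATA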); conditions: HeLa Gal4-ERK5 transactivation, 18 h, at 5 µM, stronger effect = higher value
[17] = galactose survival enhancers in mitochondrial complex I cybrids – cell-based, galactose medium, ATP luminescence, primary screen (AID 1645843;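 active = z-score of at least 1.8 in each of two replicates, scored against plate mean and spread of sample wells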;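 note: positive z means more ATP and so rescue of galactose-driven cybrid death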); conditions: complex I mutant cybrid cells, 72 h, stronger effect = higher value
[18] = viability loss with induced miR-34 in A549 – imaging, A549 dox-inducible miR-34, nuclei and caspase counts, primary screen (AID 1347080;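 active = compounds whose cell count with miR-34 switched on is under 0.7 times the count with it off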); conditions: A549 miR-34 inducible, Hoechst nuclei count, 48 h
[19] = MELAS cybrid and Rieske KO viability enhancers – cell-based, MELAS cybrids, Rieske KO mouse fibroblasts, CellTiter-Glo, primary screen (AID 1508586;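 active = mean z-score across replicates of 1.96 or higher in either the MELAS or the Rieske mutant cell line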;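 note: z relative to plate mean and SD of compound and empty wells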); conditions: low glucose
[20] = measured here: epithelial PC-3E GFP cell survival
[21] = measured here: mesenchymal TEM4-18 mCherry cell survival
[22] = measured here: total cells without miR-34 induction
[23] = MELAS cybrid survival, CellTiter-Glo 48 h, stronger effect = higher value
[24] = Rieske KO mouse fibroblast survival, CellTiter-Glo 72 h
[25] = measured here: relative caspase fold change +Dox/-Dox
[26] = measured here: total cells with miR-34 induction, stronger effect = lower value

Mitogen-activated protein kinase 7 (Homo sapiens), sequence (Q13164 whole entry, looked up, the tested form may be a part): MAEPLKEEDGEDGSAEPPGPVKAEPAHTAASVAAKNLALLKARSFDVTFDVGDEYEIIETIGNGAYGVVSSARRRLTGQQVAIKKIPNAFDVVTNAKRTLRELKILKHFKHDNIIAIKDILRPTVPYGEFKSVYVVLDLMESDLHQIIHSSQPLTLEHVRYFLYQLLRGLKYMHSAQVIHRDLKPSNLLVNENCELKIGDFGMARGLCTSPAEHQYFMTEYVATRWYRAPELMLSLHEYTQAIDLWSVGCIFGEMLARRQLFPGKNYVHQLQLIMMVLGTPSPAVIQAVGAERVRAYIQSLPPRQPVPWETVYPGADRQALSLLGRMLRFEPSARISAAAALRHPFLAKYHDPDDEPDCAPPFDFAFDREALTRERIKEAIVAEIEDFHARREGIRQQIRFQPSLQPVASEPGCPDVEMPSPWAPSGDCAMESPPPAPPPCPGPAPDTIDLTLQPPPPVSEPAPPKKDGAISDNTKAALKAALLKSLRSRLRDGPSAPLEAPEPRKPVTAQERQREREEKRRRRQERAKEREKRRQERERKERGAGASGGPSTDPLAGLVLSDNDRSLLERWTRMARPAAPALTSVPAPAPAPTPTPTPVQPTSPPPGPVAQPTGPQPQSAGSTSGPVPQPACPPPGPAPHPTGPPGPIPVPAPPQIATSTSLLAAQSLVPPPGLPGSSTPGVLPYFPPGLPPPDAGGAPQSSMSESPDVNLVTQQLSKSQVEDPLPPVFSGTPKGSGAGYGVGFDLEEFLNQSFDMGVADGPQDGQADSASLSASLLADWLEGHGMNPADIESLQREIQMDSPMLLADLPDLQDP
NAD(+) hydrolase SARM1 (Homo sapiens), sequence (Q6SZW1 whole entry, looked up, the tested form may be a part): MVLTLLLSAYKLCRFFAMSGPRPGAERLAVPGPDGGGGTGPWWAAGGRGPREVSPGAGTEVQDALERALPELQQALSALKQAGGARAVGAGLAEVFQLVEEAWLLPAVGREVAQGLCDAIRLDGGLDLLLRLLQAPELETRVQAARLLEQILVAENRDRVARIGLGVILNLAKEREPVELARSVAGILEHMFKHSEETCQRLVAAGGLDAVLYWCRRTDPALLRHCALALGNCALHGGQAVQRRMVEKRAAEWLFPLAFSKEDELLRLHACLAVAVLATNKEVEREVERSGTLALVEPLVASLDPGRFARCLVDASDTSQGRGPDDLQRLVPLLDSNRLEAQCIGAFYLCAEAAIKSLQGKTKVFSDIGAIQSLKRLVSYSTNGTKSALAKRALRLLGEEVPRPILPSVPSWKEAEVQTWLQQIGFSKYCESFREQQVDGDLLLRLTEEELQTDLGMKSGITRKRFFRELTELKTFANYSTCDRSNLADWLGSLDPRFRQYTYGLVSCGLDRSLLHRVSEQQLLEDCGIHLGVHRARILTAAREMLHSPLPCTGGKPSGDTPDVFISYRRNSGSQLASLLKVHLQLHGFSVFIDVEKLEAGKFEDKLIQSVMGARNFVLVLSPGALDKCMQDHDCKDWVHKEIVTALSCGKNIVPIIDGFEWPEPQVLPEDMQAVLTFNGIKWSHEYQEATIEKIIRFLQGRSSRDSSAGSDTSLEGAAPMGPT

Nc1ccncc1
score [1]: 1.34
cytochrome c release ratio [2]: 0.88
inhibition of aggregation [3]: -27.8%
parasite load remaining [4]: 151% (inactive) and 61% (inactive)
viability [4]: 71.5% and 95.5%
nuclear beta-catenin stimulation ([5]; at 10 µM): -0.9% (inactive)
nuclear beta-catenin stimulation ([5]; stimulation, at 2 µM): 0.7%
insulin secretion stimulation [6]: 0% (inactive)
viability decrease [7]: -0.55% (inactive)
tube area decrease [8]: -8.7% (inactive)
GLP1 secretion stimulation [9]: 2.4% (inactive)
inhibition of viability [10]: 1.7% (inactive)
viability decrease (inhibition) [11]: 11.9% (active)
viability decrease (inhibition) [12]: -6.35% (inactive)
red/green cell ratio (normalised) [13]: 0.8 (inactive)
normalised cell number [13, 20]: 1.23
normalised cell number [13, 21]: 0.99
activity remaining [14]: 105% (inactive)
remaining NAD [15]: 10 nM (inactive)
luciferase signal [16]: 32 AU (inactive)
z-score [17]: 0.855 (inactive) and 0.215 (inactive)

NN=C(N)N
nuclear beta-catenin stimulation ([5]; at 10 µM): 0.8% (inactive)
nuclear beta-catenin stimulation ([5]; stimulation, at 2 µM): 6.5%
insulin secretion stimulation [6]: 1.9% (inactive)
viability decrease [7]: -34.7% (inactive)
tube area decrease [8]: -0.5% (inactive)
GLP1 secretion stimulation [9]: -3.5% (inactive)
inhibition of viability [10]: 0.63% (inactive)
viability decrease (inhibition) [11]: 20.2% (inactive)
viability decrease (inhibition) [12]: -6% (inactive)
red/green cell ratio (normalised) ([13]; counts scaled to control wells, 1 = unselective): 0.96 (inactive) and 0.91 (inactive)
normalised cell number [13, 20]: 1.02 and 1.25
normalised cell number [13, 21]: 0.98 and 1.14
activity remaining [14]: 107% (inactive)
cell count [18, 22]: 10500 and 9550 and 9270
remaining NAD [15]: 10 nM (inactive)
z-score [17]: 0.575 (inactive) and 0.155 (inactive) and 0.34 (inactive)

O=P1(NCCCl)OCCCN1CCCl (stereo not drawn)
parasite load remaining [4]: 91% (inactive) and 76.7% (inactive) and 18.8% (inactive)
viability [4]: 94% and 95.7% and 66%
nuclear beta-catenin stimulation ([5]; at 10 µM): 1.1% (inactive)
nuclear beta-catenin stimulation ([5]; stimulation, at 2 µM): 0.8%
insulin secretion stimulation [6]: 2.9% (inactive)
viability decrease [7]: -25.5% (inactive)
tube area decrease [8]: 9.8% (inactive)
GLP1 secretion stimulation [9]: -0.1% (inactive)
inhibition of viability [10]: 7.23% (inactive)
viability decrease (inhibition) [11]: -16.8% (inactive)
viability decrease (inhibition) [12]: -5.2% (inactive)
red/green cell ratio (normalised) [13]: 1.03 (inactive)
normalised cell number [13, 20]: 1.08
normalised cell number [13, 21]: 1.11
activity remaining [14]: 114% (inactive)
z-score [19, 23]: -0.402 (inactive) and 0.719 (inactive) and 0.667 (inactive)
z-score [19, 24]: -0.0632 and -0.341 and -0.186
remaining NAD [15]: 10 nM (inactive)
luciferase signal [16]: 44 AU (inactive)
z-score [17]: 0.08 (inactive)

Oc1cc(Cl)ccc1Oc1ccc(Cl)cc1Cl
parasite load remaining [4]: -1.97% (inactive) and 16.2% (inactive)
viability [4]: 75.8% and 88.8%
nuclear beta-catenin stimulation ([5]; at 10 µM): 1.1% (inactive)
nuclear beta-catenin stimulation ([5]; stimulation, at 2 µM): 0.7%
insulin secretion stimulation [6]: 1.4% (inactive)
viability decrease [7]: 48.8% (inactive)
tube area decrease [8]: 104% (active)
GLP1 secretion stimulation [9]: 26.8% (active)
inhibition of viability [10]: 95% (active)
viability decrease (inhibition) [11]: 112% (active)
viability decrease (inhibition) [12]: 51.4% (active)
red/green cell ratio (normalised) [13]: 0.82 (inactive)
normalised cell number [13, 20]: 1.03
normalised cell number [13, 21]: 0.84
activity remaining [14]: 106% (inactive)
fold change ([18]; stronger effect = lower value): 1.03 (inactive) and 0.888 (inactive)
fold change [18, 25]: 2.38 and 7.01
cell count [18, 26]: 7170 and 12100
cell count [18, 22]: 6950 and 13600
z-score [19, 23]: -0.777 (inactive)
z-score [19, 24]: -0.145
remaining NAD [15]: 10 nM (inactive)
luciferase signal [16]: 48 AU (inactive)
z-score [17]: -1.48 (inactive)

CC1(C)C(C=C(Cl)Cl)C1C(=O)OC(C#N)c1cccc(Oc2ccccc2)c1 (stereo not drawn)
nuclear beta-catenin stimulation ([5]; at 10 µM): 0.7% (inactive)
nuclear beta-catenin stimulation ([5]; stimulation, at 2 µM): -1%
insulin secretion stimulation [6]: 8.1% (inactive)
viability decrease [7]: 1.2% (inactive)
tube area decrease [8]: -7.9% (inactive)
GLP1 secretion stimulation [9]: 4.4% (inactive)
inhibition of viability [10]: 40.5% (inactive)
viability decrease (inhibition) [11]: 27.7% (inactive)
viability decrease (inhibition) [12]: 23.2% (active)
red/green cell ratio (normalised) [13]: 0.82 (inactive)
normalised cell number [13, 20]: 1.16
normalised cell number [13, 21]: 0.96
fold change ([18]; stronger effect = lower value): 0.936 (inactive) and 0.968 (inactive)
fold change [18, 25]: 1.17 and 1.27
cell count [18, 26]: 7700 and 5600
cell count [18, 22]: 8230 and 5790
remaining NAD [15]: 10 nM (inactive)
